Assay outcomes as filed in PubChem.
AmpC inh detg: qHTS Inhibitors of AmpC Beta-Lactamase (assay with detergent); Potency, µM (doses to about 114 µM), without a hit: at the highest dose activity change, negative = inhibition, actives largely listed as inhibitors; AID 485294, 2010; AmpC hydrolysis of nitrocefin, absorbance 480 nm, 0.01% Triton; P00811; 0.041% of 370,000 active;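 also: 0% = no-compound wells and -100% = no-enzyme wells; nearly all actives have a fitted effect of over 25% in size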
Target sequence (P00811 whole entry, looked up): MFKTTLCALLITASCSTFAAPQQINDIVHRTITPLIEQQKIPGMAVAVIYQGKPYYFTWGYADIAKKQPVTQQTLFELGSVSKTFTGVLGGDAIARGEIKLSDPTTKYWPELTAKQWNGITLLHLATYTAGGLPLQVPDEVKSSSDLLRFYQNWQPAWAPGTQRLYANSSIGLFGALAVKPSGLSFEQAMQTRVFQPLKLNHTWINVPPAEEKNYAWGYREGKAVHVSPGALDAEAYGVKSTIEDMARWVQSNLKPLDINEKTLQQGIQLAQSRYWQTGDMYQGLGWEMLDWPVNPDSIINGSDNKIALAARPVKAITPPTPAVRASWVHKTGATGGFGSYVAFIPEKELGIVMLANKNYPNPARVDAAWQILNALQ
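AmpC (5.3 nM in the dispensed reagent) in 20 mM phosphate pH 7.0 with 0.01% (detergent screen) or 0.0001% Triton X-100 was preincubated with compounds for 15 min at room temperature. Nitrocefin was then added from an 800 uM solution, and hydrolysis was followed at 480 nm.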
AmpC inh no detg: qHTS Inhibitors of AmpC Beta-Lactamase (assay without detergent) | Potency, µM (highest dose often 57.1 µM), for the others: top-dose activity change, negative = inhibition, usual class: inhibitors | 0.52% of 330,000 active | AID 485341, 2010 | P00811 | AmpC nitrocefin hydrolysis, absorbance 480 nm, 0.0001% Triton;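 also: plate controls were no compound for no effect and no enzyme for full effect; nearly all actives have a fitted effect of over 20% in size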
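AmpC (5.3 nM in the dispensed reagent) in 20 mM phosphate pH 7.0 with 0.01% (detergent screen) or 0.0001% Triton X-100 was preincubated with compounds for 15 min at room temperature. Nitrocefin was then added from an 800 uM solution, and hydrolysis was followed at 480 nm.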
SARS PLpro yeast: qHTS of Yeast-based Assay for SARS-CoV PLP | Potency, µM (top dose mostly 32.9 µM), without a hit: top-dose activity, positive = growth rescue, most hits filed as activators | S. cerevisiae expressing SARS-CoV PLpro, growth rescue | 0.19% of 330,000 active; calls by dose curve; also: 0% is about no effect; nearly all actives have a fitted effect of over 55% in size
AMA1-RON2 inh: qHTS for Inhibitors of AMA1-RON; Towards Development of Antimalarial Drug Lead: Primary Screen; 0.2% of 360,000 active; AlphaScreen AMA1-biotinylated RON2 peptide binding; Potency, µM (titrated, usually from 58.2 µM), for inactives: at the highest dose activity change, negative = inhibition, actives largely listed as inhibitors; AID 720542, 2013;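 also: 0% = vehicle wells and -100% = peptide control; nearly all actives have a fitted effect of over 45% in size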
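AMA1 (3D7) with his tag at 25 nM final met compounds first, then biotinylated RON2 peptide at 25 nM; detection used donor plus acceptor beads, 10 µg/mL apiece, read by AlphaScreen after 30 min at room temperature.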
NS1 function inh: qHTS Assay for Inhibitors of Influenza NS1 Protein Function; 0.4% of 270,000 active; Potency, µM (highest dose often 46.1 µM), inactives show top-dose activity, positive = more growth; calls by dose curve; also: actives are rising curves; nearly all actives have a fitted effect of over 50% in size
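Read-out: OD600 growth recovery of NS1-expressing budding yeast. Cells grown overnight at 30C in -URA glucose medium, washed, resuspended and diluted 1:100 in 2% galactose assay medium, pH 6.0. Same strain lacking NS1 served as positive control.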
Numbers without * were called inactive; ? = inconclusive; · = not tested or not shown. Most compounds without a hit are left out; they make up all but 0.99% or so of the library. Unless noted, calls follow the shape of the dose curve; as a rule, active = well fitted curve in the direction sought with a large enough effect; inconclusive = small, poorly fitted or top-dose-only effect, or another doubt; inactive = no such curve, though single readings can be large; an effect the other way counts as inactive or inconclusive. Potency is read from the fitted curve at half-maximal effect.

SMILES	AmpC inh detg	AmpC inh no detg	SARS PLpro yeast	AMA1-RON2 inh	NS1 function inh
COc1cc(/C=N/NC(=O)CCOc2ccccc2C)cc(Br)c1O	1%	22µM*	5%	-2%	·
O=C1C2Sc3[nH]c(=O)sc3C(c3ccccc3)C2C(=O)N1c1ccccc1 (stereo not given)	-9%	18µM*	2%	101%	?
CCOC(=O)c1cc(C)n(CC2CCC(C(=O)Nc3cccc(C(C)=O)c3)CC2)c1C (stereo not given)	4%	·	·	·	·
Cc1cc(NC(=O)C(C)SCC(=O)Nc2cc(C(F)(F)F)ccc2N2CCCCC2)no1 (stereo not given)	4%	32µM*	-9%	-7%	·
Cc1nc2ccc3nc(NC(=O)c4ccc5c(c4)OCCO5)sc3c2s1	3%	-29%	-9%	15%	8%
N=C1/C(=C\c2ccc(-c3cccc(C(=O)O)c3)o2)C(=O)N=C2SC=C(c3ccccc3)N12	56µM*	-38%	0%	42%	9%
CCOC(=O)c1c(NC(=O)c2cc(=O)c3c(C)cc(C)cc3o2)sc(C)c1C	9%	·	·	·	·
COc1ccc(-n2nc3c(c2NC(=O)C(=O)NCc2ccccc2)CSC3)cc1	2%	·	·	·	·
CCC(=O)NC(c1ccc(C)cc1)c1cc(Cl)c2cccnc2c1O (stereo not given)	·	-16%	?	·	·
O=C(c1ccco1)N1CCN(c2cc(=O)n(-c3ccc(Cl)cc3)c(=O)[nH]2)CC1	?	45µM*	5%	3%	21%
Cc1cccn2c3c(c(=O)nc12)C(c1ccc(F)cc1)CC(=O)N3 (stereo not given)	-4%	·	·	·	·
O=C1/C(=C\c2cc([N+](=O)[O-])ccc2O)SC(=S)N1Cc1ccc(Cl)cc1	3%	3.5µM*	-8%	-10%	-52%
CC(=O)n1nc(-c2ccccc2)nc1NCc1ccc(N(C)C)cc1	2%	21%	-1%	8.9µM*	-9%
CCNC(=O)COC(=O)c1cc(-c2ccco2)nc2ccccc12	0%	-22%	-1%	-29%	5%
CCOc1ccc(S(=O)(=O)N2CCC(C(=O)OC(C)C(=O)NC3CCCCC3C)CC2)cc1 (stereo not given)	3%	169%	3%	14%	·
Cc1ccccc1/C=C1\SC(=S)N(/N=C/c2cc([N+](=O)[O-])ccc2O)C1=O	1%	28µM*	?	12%	·
C/C(=N\NC(=O)C1CCCN(S(=O)(=O)c2ccccc2)C1)c1ccccn1 (stereo not given)	1%	3.2µM*	1%	-11%	0%
CCOc1ccc(CCNC(=O)CN2N=C(c3ccccc3)CCC2=O)cc1OCC	-4%	·	·	·	·
C=CCc1cccc(/C=N/NC(=O)CNc2ccccc2)c1O	-5%	·	·	122%	7%
CN(C)c1ccc(N=Nc2ccccc2C(=O)OCC(=O)N(C)C2CCCCC2)cc1	-12%	16%	-14%	-13%	-3%
CCCNC(=O)CS(=O)(=O)Cc1nc(-c2ccccc2C)oc1C	-5%	3.5µM*	1%	-3%	-21%
C=CCNC1=C(Cl)C(=O)c2ccccc2C1=O	-6%	-11%	-13%	18µM*	-21%
C#CCn1c(=NC(=O)c2ccc(Br)s2)sc2cccc(OC)c21	?	1.4µM*	-1%	-5%	14%
CO[C@@]1(NC(=O)C2SC(=C(C(N)=O)C(=O)O)S2)C(=O)N2C(C(=O)O)=C(CSc3nnnn3C)CS[C@@H]21 (stereo not given in full)	18µM*	7.1µM*	·	8%	·
Cc1cc(=O)n(Cc2ccc(Cl)cc2)c2c1c(C)nn2-c1ccccc1	18%	·	·	·	·
SMILES	AmpC inh detg	AmpC inh no detg	SARS PLpro yeast	AMA1-RON2 inh	NS1 function inh
Clc1cccc(N2CCN(c3nc4ccccc4c4nc(-c5cccnc5)nn34)CC2)c1	16%	·	·	·	·
Cc1ccc(N=Nc2ccc(O)c3ncccc23)cc1C	7%	-25%	9%	83%	·
Cc1nn(C(C)C(=O)NCc2ccco2)c(C)c1[N+](=O)[O-] (stereo not given)	1%	-17%	-2%	-3%	2%
CN(CC(=O)Nc1ccc(Cl)c(C(F)(F)F)c1)C(=O)c1ccc2c(c1)OCCO2	?	-8%	2%	0%	·
COC(=O)C1(C)Nc2ccccc2C(=O)N1c1ccccc1C (stereo not given)	?	1µM*	-1%	-1%	14%
Cc1nc(CS(=O)(=O)c2ccc(Cl)cc2)cc(Sc2ccc(Cl)cc2)n1	10%	4µM*	-10%	-1%	3%
C=CCOc1ccc(CN(C)CC(=O)N(CC(C)C)c2c(N)n(CC(C)C)c(=O)[nH]c2=O)cc1	-2%	6.3µM*	-3%	-7%	-1%
Cc1ccc(/C=C/C2=Cc3c(sc(NC(=O)CSc4n[nH]c(N)n4)c3C#N)C(C)(C)C2)o1	-7%	13µM*	12%	·	18%
